WT yeast gro inh = growth inhibition of WT yeast, mitochondrial fusion screen | actives 2.1% (n = 190,000) | inhibition, % at 10 µM | mitochondrial fusion phenotypic screen, WT strain | AID 1362; in the data active = inhibition above about 58%; tested in S. cerevisiae
Lmaj promast = inhibitors of Leishmania major promastigote growth; actives 9% (n = 200,000); AID 1063; Leishmania major promastigotes, resazurin fluorescence viability; inhibition, % at 10 µM; in the data active = inhibition above about 50%;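 note: promastigotes grown with compound for 44 hours at 28 °C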
INS promoter inh = TRM-6 insulin promoter activity inhibition. AID 1273. inhibition, % at 2 µM. TRM-6 cells (human fetal islet line), insulin promoter-eGFP reporter, imaging; reporter expression induced with tamoxifen. actives 0.9% (n = 130,000);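 active = inhibition above the mean plus 3 SD, with well images judged a real hit on visual review, cut at about 60% in these data, passing the limit was not always enough; inconclusive = inhibition over the cutoff but images rejected on review; inactive = inhibition not above the cutoff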
KCC2 mod = modulators of human KCC2 chloride dependent transport. B-score of Tl+ flux slope (higher = more flux/activation; lower = inhibition) at 10 µM. Q9H2X9. KCC2 cells, thallium flux FluoZin-2 fluorescence. AID 1456. actives 2.2% (n = 190,000);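 active = thallium flux slope and its plate-corrected score both differing from the plate sample mean at a set confidence after two filtering rounds, in either direction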;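 note: slope of fluorescence scaled to starting intensity during 10 to 20 s after thallium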
Target sequence (Q9H2X9 whole entry, looked up): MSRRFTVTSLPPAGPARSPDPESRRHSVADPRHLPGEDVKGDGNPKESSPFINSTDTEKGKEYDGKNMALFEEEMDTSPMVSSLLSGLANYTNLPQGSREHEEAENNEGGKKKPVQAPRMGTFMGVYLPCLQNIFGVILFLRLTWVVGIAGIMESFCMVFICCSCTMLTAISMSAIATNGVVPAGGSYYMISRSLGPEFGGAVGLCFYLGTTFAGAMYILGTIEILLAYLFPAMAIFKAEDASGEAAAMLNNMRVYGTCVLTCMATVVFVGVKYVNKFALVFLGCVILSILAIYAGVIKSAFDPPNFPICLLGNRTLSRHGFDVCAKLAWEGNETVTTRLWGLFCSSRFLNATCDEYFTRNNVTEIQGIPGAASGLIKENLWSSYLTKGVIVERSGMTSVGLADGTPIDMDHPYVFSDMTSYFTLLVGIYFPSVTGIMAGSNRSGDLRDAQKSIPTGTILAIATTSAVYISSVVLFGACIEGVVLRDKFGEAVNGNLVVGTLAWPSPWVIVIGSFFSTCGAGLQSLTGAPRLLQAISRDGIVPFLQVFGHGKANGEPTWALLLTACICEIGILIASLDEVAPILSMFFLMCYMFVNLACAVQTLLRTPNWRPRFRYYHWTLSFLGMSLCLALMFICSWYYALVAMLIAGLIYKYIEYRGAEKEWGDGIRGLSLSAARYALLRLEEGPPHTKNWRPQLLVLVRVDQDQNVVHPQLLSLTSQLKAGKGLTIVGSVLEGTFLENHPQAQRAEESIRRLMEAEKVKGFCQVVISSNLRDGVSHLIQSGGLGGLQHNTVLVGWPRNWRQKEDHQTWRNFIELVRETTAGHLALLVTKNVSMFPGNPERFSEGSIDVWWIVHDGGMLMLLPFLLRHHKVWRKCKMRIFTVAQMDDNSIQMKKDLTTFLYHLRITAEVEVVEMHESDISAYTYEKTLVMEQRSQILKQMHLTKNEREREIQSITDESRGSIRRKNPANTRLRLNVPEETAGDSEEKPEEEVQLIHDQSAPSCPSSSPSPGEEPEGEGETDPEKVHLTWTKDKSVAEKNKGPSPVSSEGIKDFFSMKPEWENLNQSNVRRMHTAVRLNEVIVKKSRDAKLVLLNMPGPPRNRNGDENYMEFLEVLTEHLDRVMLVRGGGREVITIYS
Ins promoter up = MIN6 insulin promoter up-regulation | MIN6 insulin promoter-GFP reporter, high-content imaging; hits give high values | z-score at 5 µM | actives 0.3% (n = 190,000) | AID 1625;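 active = z-score above 3 at 5 µM with at least 500 cells counted in the well; inconclusive = wells under 500 cells, flagged as cytotoxic or low count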
ROMK mod = modulators of human ROMK potassium channel; P48048; Tet-inducible ROMK, thallium flux fluorescence; actives lie on both sides; B-score at 10 µM; actives 2% (n = 130,000); AID 1918;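 active = signal ratio slope over the read window, or its plate-corrected B-score, at least 3 SD from the plate mean, either direction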;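 note: B-score of the F/F0 ratio slope over 7 to 12 s after thallium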
Hits are given with their value. Rows were chosen to be rich in hits. Some 12% of all compounds tested hit in one or more screens of this group.

For COCCn1c(-c2ccc(OC)cc2)nc2ccccc21 the results were WT yeast gro inh inactive, Lmaj promast 56.0, INS promoter inh inactive and ROMK mod inactive.
`Cc1cc(=O)[nH]c(N=N/C(=N/Nc2ccccc2C)c2ccccc2)n1` gave WT yeast gro inh inactive, Lmaj promast 98, INS promoter inh inactive, KCC2 mod inactive, Ins promoter up inactive and ROMK mod inactive.
Screening CCC/C(=N\NC(=O)c1ccc(OC)c(OC)c1)c1ccccc1 returned WT yeast gro inh inactive, Lmaj promast inactive, KCC2 mod inactive, Ins promoter up inactive and ROMK mod inactive.
For COC(=O)c1[nH]c2ccccc2c1NC(=O)CN1CCN(C/C=C/c2ccccc2)CC1 the results were WT yeast gro inh inactive, Lmaj promast 64, INS promoter inh inactive, KCC2 mod inactive, Ins promoter up inactive and ROMK mod inactive.
`CC(=O)c1ccc(OCCCC(=O)Nc2cccc(S(=O)(=O)N(C)C)c2)cc1` gave WT yeast gro inh inactive, Lmaj promast 58, INS promoter inh inactive, KCC2 mod inactive and Ins promoter up inactive.
COc1ccc(N2CCN(C(=O)Cc3ccc(Br)cc3)CC2)cc1 was read as KCC2 mod inactive and Ins promoter up inactive.
`CCOC(=O)N1CCN(C(=O)CCN2C(=O)COc3ccccc32)CC1` gave WT yeast gro inh inactive, Lmaj promast inactive, INS promoter inh 79, Ins promoter up inactive and ROMK mod inactive.
For COc1cc(NC(=O)COC(=O)/C=C/c2c(C)nn(-c3ccc(F)cc3)c2Cl)cc(OC)c1 the results were WT yeast gro inh inactive, Lmaj promast 64, INS promoter inh inactive, KCC2 mod inactive, Ins promoter up inactive and ROMK mod inactive.
COc1ccc(N2CCN(C(c3cccc(OC)c3OC)c3nnnn3C3CCCC3)CC2)cc1 (centres undefined) was read as WT yeast gro inh inactive, Lmaj promast 71.5, INS promoter inh inactive, KCC2 mod inactive and Ins promoter up inactive.
Screening CNC(=S)Nc1sc2c(c1C(=O)OC)CCC2 returned WT yeast gro inh inactive, Lmaj promast inactive, KCC2 mod 52.2, Ins promoter up inactive and ROMK mod 6.27.
Cc1cccc(NC(=S)N2CCN(Cc3ccc4c(c3)OCO4)CC2)c1C was read as WT yeast gro inh inactive, Lmaj promast 89.7, INS promoter inh inactive, KCC2 mod inactive and Ins promoter up inactive.
O=C(COc1ccccc1[N+](=O)[O-])Nc1cc(C(=O)O)cc(C(=O)O)c1 was read as WT yeast gro inh inactive, Lmaj promast inactive, INS promoter inh inactive, KCC2 mod inactive, Ins promoter up inactive and ROMK mod inactive.
`Oc1ccccc1N=Cc1ccc[nH]1` gave WT yeast gro inh inactive, Lmaj promast 99.7, Ins promoter up inactive and ROMK mod inactive.
`CCOc1ccc(NC(=S)NCc2ccc3[nH]c(C)cc3c2)cc1` gave WT yeast gro inh inactive, Lmaj promast inactive, INS promoter inh inactive, KCC2 mod inactive, Ins promoter up inactive and ROMK mod inactive.
Screening CC1=NN(c2ccccc2)C(=O)/C1=C\c1cc(C)n(C)c1C returned KCC2 mod inactive and Ins promoter up inactive.
`O=C(NCc1ccco1)c1ccc2c(=O)n(-c3ccccc3)c(=S)[nH]c2c1` gave WT yeast gro inh inactive, Lmaj promast inactive, INS promoter inh inactive, KCC2 mod inactive and Ins promoter up inactive.
For Cc1ccn2c(Nc3ccc4c(c3)OCO4)c(-c3ccccn3)nc2c1 the results were WT yeast gro inh inactive, Lmaj promast 100, INS promoter inh inactive, KCC2 mod inactive, Ins promoter up inactive and ROMK mod inactive.
`CCn1c(SCC(=O)N=Nc2c(O)[nH]c3ccccc23)nc2ccccc21` gave WT yeast gro inh inactive, Lmaj promast inactive, INS promoter inh inactive, KCC2 mod inactive and Ins promoter up inactive.
O=C(Cn1c(=S)[nH]c2ccccc2c1=O)N1CCN(c2ccccc2)CC1 was read as WT yeast gro inh inactive, Lmaj promast inactive, KCC2 mod inactive, Ins promoter up inactive and ROMK mod inactive.
Screening CCN(CC)CCC(C)OC(c1ccccc1)c1ccccc1 (centres undefined) returned WT yeast gro inh inactive, Lmaj promast 100, INS promoter inh inactive, KCC2 mod inactive, Ins promoter up inactive and ROMK mod inactive.
`COc1ccc(-c2nn(-c3ccccc3)cc2C(=O)N/N=C/c2ccc([N+](=O)[O-])o2)cc1` gave WT yeast gro inh inactive, Lmaj promast 65, KCC2 mod inactive, Ins promoter up inactive and ROMK mod inactive.
For CN(C)CCCNC(=O)Cc1ccc(Br)cc1 the results were WT yeast gro inh inactive, Lmaj promast inactive, INS promoter inh inactive and Ins promoter up inactive.
For COc1ccc(CN2CCN(S(=O)(=O)c3ccc(C)cc3)CC2)cc1Br the results were WT yeast gro inh inactive, Lmaj promast 68, INS promoter inh inactive, KCC2 mod inactive and ROMK mod inactive.
Screening Cc1ccc(S(=O)(=O)CC(=O)Nc2nc(-c3ccccc3)cs2)cc1 returned WT yeast gro inh 61, Lmaj promast inactive, INS promoter inh inactive, Ins promoter up inactive and ROMK mod inactive.
For S=C(NCc1ccco1)Nc1ccc(Oc2ccccc2)cc1 the results were WT yeast gro inh 67, Lmaj promast inactive, KCC2 mod inactive, Ins promoter up inactive and ROMK mod inactive.
CC(C)Cn1c(N)c(S(=O)(=O)c2cccs2)c2nc3ccccc3nc21 was read as WT yeast gro inh inactive, Lmaj promast inactive, INS promoter inh inactive, KCC2 mod inactive and Ins promoter up inactive.
Cc1cc(C(F)(F)F)n2nc(-c3cnn(C)c3C(F)(F)F)c(Cl)c2n1 was read as WT yeast gro inh inactive, Lmaj promast inactive, INS promoter inh inactive, KCC2 mod inactive and Ins promoter up inactive.
For O=C(COc1cccc(F)c1)Nc1ccc2[nH]c(=O)[nH]c2c1 the results were WT yeast gro inh inactive, Lmaj promast inactive, INS promoter inh inactive, KCC2 mod inactive and ROMK mod inactive.
COc1ccccc1NS(=O)(=O)c1cc(NC(=S)Nc2cc(C)cc(C)c2)ccc1Cl was read as WT yeast gro inh inactive, Lmaj promast inactive, INS promoter inh inactive, KCC2 mod inactive, Ins promoter up inactive and ROMK mod inactive.
`CCOc1ccc(S(=O)(=O)N2CCN(C(=S)NCc3ccco3)CC2)cc1` gave WT yeast gro inh inactive, Lmaj promast inactive, INS promoter inh inactive, KCC2 mod inactive and ROMK mod inactive.
`CCCCCCCCCOC(=O)C[n+]1csc(CCO)c1C` gave WT yeast gro inh inactive, Lmaj promast 98, INS promoter inh inactive and Ins promoter up inactive.
